Columns and labels:
Test in all cases: PBM binding z-score (relative to random genomic background probes); higher = stronger binding; sequences stand for … in GC…GCGATTGACAGCGTAGAATGAAGG
[1] = test system: FXR:RXRa (NR concentration 270 nM, RXRa partner concentration 90 nM)
Summary of the method: (§1)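 For binding z-scores, the reference was random background probes on custom Agilent 4×180K protein-binding microarrays. These arrays were incubated 1 h with ligand-free nuclear receptor dimers in PBS pH 7.4, 2% milk, 0.02% Triton X-100, 1 mM DTT, 0.2 mg/mL BSA and 0.4 mg/ml salmon testes DNA. Fluorescence was scanned after antibody detection of each partner (one per run) and regression-normalized.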

[2] = test system: LXRa:RXRa (NR concentration 270 nM, RXRa partner concentration 90 nM)
Summary of the method: as §1

[3] = test system: LXRa homodimer (NR concentration 270 nM)
Summary of the method: as §1

[4] = test system: LXRb:RXRa (NR concentration 270 nM, RXRa partner concentration 90 nM)
Summary of the method: as §1

[5] = test system: LXRb homodimer (NR concentration 270 nM)
Summary of the method: as §1

[6] = test system: PPARa:RXRa (NR concentration 270 nM, RXRa partner concentration 90 nM)
Summary of the method: as §1

[7] = test system: PPARg:RXRa (NR concentration 180 nM, RXRa partner concentration 90 nM)
Summary of the method: as §1

[8] = test system: PPARg:RXRa 270nM:90nM, anti-RXR (NR concentration 270 nM, RXRa partner concentration 90 nM)
Summary of the method: as §1

[9] = test system: PPARg:RXRa 30nM:10nM, anti-RXR (NR concentration 30 nM, RXRa partner concentration 10 nM)
Summary of the method: as §1

[10] = test system: PPARg:RXRa 90nM:30nM, anti-RXR (NR concentration 90 nM, RXRa partner concentration 30 nM)
Summary of the method: as §1

[11] = test system: PPARg:RXRa DBDmut IVT, anti-RXR (DBD mutation: RXRa K156A/R161A, NR concentration 270 nM, RXRa partner concentration 90 nM)
Summary of the method: as §1

[12] = test system: PPARg:RXRa IVT, anti-PPARg (NR concentration 270 nM, RXRa partner concentration 90 nM)
Summary of the method: as §1

[13] = test system: PPARg DBDmut:RXRa IVT, anti-PPARg (DBD mutation: PPARg1 K132A/R137A, NR concentration 270 nM, RXRa partner concentration 90 nM)
Summary of the method: as §1

[14] = test system: PPARg DBDmut IVT, anti-PPARg (DBD mutation: PPARg1 K132A/R137A, NR concentration 270 nM)
Summary of the method: as §1

[15] = test system: PPARg homodimer (NR concentration 180 nM)
Summary of the method: as §1

[16] = test system: PXR:RXRa (NR concentration 270 nM, RXRa partner concentration 90 nM)
Summary of the method: as §1

[17] = test system: PXR homodimer (NR concentration 270 nM)
Summary of the method: as §1

[18] = test system: RARa:RXR (NR concentration 270 nM, RXRa partner concentration 90 nM)
Summary of the method: as §1

[19] = test system: RARa homodimer (NR concentration 270 nM)
Summary of the method: as §1

[20] = test system: RARb:RXRa (NR concentration 270 nM, RXRa partner concentration 90 nM)
Summary of the method: as §1

Sequence	PBM binding z-score [1]	PBM binding z-score [2]	PBM binding z-score [3]	PBM binding z-score [4]	PBM binding z-score [5]	PBM binding z-score [6]	PBM binding z-score [7]	PBM binding z-score [8]	PBM binding z-score [9]	PBM binding z-score [10]	PBM binding z-score [11]	PBM binding z-score [12]	PBM binding z-score [13]	PBM binding z-score [14]	PBM binding z-score [15]	PBM binding z-score [16]	PBM binding z-score [17]	PBM binding z-score [18]	PBM binding z-score [19]	PBM binding z-score [20]
ACAGACAGGTGATGTAGGTAACTCAGGCTATCAT	-0.0766	-0.183	-0.0278	-0.28	-0.53	0.633	0.673	-0.0404	-0.31	-0.171	1.26	2.15	0.582	0.742	-0.119	-0.31	0.148	-0.0493	0.492	0.149
CGAGCGAGGGCATGAGTTGATAGCAAATGCCGAT	0.5	0.467	-0.292	0.175	-1.07	0.945	0.571	0.44	-0.503	0.0146	0.598	0.064	-0.548	-1	-0.175	0.544	-0.137	0.536	-0.541	2.03
ACTATTAGTTGAGACGGGGGCAACCGATAGGTTG	1.28	1.35	0.528	3.71	7.57	2.52	1.16	2.35	1.24	1.87	1.48	3.27	5.1	7.99	1.63	2.63	0.549	2.25	0.997	1.94
GGAACGAGGGCATTCGAGTTGATCGCATGGCGAT	1.56	1.88	-0.524	0.182	-1	1.17	0.585	0.552	-0.63	0.176	3.31	1.97	-0.808	-0.537	-0.069	3.96	1.47	0.882	-1.16	1.68
ACTAGTTGGACAGCTGAGGTCACACACAATTCGG	3.1	2.78	1.59	3.3	0.683	3.53	1.65	1.76	0.342	1.41	0.874	1.88	0.609	0.717	1.73	4.67	1.34	4.57	1.08	3.33

Source: the supplement of paper PMC6555819
